Assay outcomes as filed in PubChem.
ClpP mod: qHTS Assay for Activators of ClpP; Potency, µM (series often up to 57.5 µM), for inactives: at the highest dose activity change, negative = active; ATP-dependent Clp protease proteolytic subunit (Bacillus subtilis (strain 168)), P80244; 1.9% of 340,000 active; purified B. subtilis ClpP, FRET peptide cleavage, 20 min; active means well fitted falling curve with a large enough effect; inconclusive means small, poorly fitted or top-dose-only effect; inactive means no such curve, though single readings can be large or run the other way; further: potency means the concentration at half of the fitted maximal effect; the source files actives as falling curves though it sought activators and does not explain the sign; nearly all actives have a fitted effect of over 65% in size
Target sequence (P80244 whole entry, looked up): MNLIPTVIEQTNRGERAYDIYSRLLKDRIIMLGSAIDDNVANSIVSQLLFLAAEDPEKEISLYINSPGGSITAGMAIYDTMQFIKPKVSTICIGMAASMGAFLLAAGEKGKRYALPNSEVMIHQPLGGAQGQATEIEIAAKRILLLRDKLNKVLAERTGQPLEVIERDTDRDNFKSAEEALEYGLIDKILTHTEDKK
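FRET quenching reversal measured ClpP activation: 10 microg/mL B. subtilis ClpP at pH 8 with the FRET-FV decapeptide, read at 430 nm after 320 nm excitation. The 20-min minus 0-min signal was scaled between DMSO/no-enzyme wells and ADEP (5.8 microM final).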
DT40 TDP1 CPT: qHTS for Inhibitors of human tyrosyl-DNA phosphodiesterase 1 (TDP1): qHTS in cells in presence of CPT; chicken DT40 Tdp1-/-;hTDP1 cells + 20 nM CPT, ATP luminescence, 48 h; Potency, µM (top dose mostly 46.2 µM), without a hit: at the top dose activity change, negative = growth inhibition, actives largely listed as inhibitors; 12% of 420,000 active; further: potency means the concentration at half of the fitted maximal effect; on the % scale 0 is the no-effect control and ±100 the full control effect; nearly all actives have a fitted effect of over 55% in size
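Chicken DT40 Tdp1-/- cells complemented with human TDP1, 400 cells/well, exposed to compounds plus 20 nM camptothecin for at least 48 h at 37 C; viability read as ATP content by CellTiter-Glo luminescence.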
IL1B secr inh: qHTS for Inhibitors of Inflammasome Signaling: IL-1-beta AlphaLISA Primary Screen | THP-1 LPS/ATP IL-1B secretion, AlphaLISA, 16 h; stronger effect = lower value | activity change, % at 57.5 µM | 4.7% of 360,000 active | AID 743279, 2014; in the data active means activity change below about -50%; inconclusive means mostly about -30% to -49%; further: on the % scale 0 is the no-effect control and ±100 the full control effect
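Secreted IL-1B measured by AlphaLISA bead assay after 16 h compound exposure of THP-1 cells; compounds (final up to 57.5 uM) added 1 h before LPS (250 ng/mL) and ATP (1.25 mM) stimulation; lower signal means less secretion.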
DRD3 antagonist: qHTS of D3 Dopamine Receptor Antagonist: qHTS | max response, negative = inhibition, % | D(3) dopamine receptor (Homo sapiens), P35462 | 2.5% of 360,000 active | D3R cells, DiscoveRx beta-arrestin luminescence, antagonist mode; stronger effect = lower value; in the data active means max response below about -50%; inconclusive means no clear call, values can overlap the other calls; further: on the % scale 0 is the no-effect control and ±100 the full control effect
Target sequence (P35462 whole entry, looked up): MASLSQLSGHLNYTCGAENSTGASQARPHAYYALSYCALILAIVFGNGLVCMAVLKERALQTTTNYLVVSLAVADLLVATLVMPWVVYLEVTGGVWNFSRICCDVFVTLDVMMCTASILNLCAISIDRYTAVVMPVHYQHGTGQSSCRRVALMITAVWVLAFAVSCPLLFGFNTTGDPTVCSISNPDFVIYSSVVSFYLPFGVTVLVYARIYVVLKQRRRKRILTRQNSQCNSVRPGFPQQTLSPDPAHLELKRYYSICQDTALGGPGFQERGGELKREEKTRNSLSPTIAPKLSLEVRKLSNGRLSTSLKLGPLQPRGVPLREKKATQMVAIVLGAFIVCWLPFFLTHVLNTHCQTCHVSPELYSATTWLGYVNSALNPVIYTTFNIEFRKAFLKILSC
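Cells plated overnight at 1500 cells/well, then exposed to library compounds with dopamine controls for 90 minutes at 37 degrees C. DiscoveRx reagent added for 30–60 minutes at room temperature; luminescence read, quantitative HTS format.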
DT40 TDP1 no CPT: qHTS for Inhibitors of human tyrosyl-DNA phosphodiesterase 1 (TDP1): qHTS in cells in absence of CPT | DT40 Tdp1-/- hTDP1 cells, no CPT, ATP luminescence, 48 h | Potency, µM (top dose mostly 46.2 µM), without a hit: top-dose activity change, negative = growth inhibition, actives largely listed as inhibitors | 15% of 420,000 active | AID 686978, 2013; further: potency means the concentration at half of the fitted maximal effect; on the % scale 0 is the no-effect control and ±100 the full control effect; nearly all actives have a fitted effect of over 55% in size
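Chicken DT40 Tdp1-/- cells stably complemented with human TDP1 were seeded at 400 cells/well with DMSO in place of 20 nM camptothecin. After compound pinning, cells grew at least 48 hr at 37 °C; viability read by CellTiter-Glo luminescence.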
D3 ag: qHTS of D3 Dopamine Receptor Agonist: qHTS; D3R DiscoveRx beta-arrestin cells, luminescence, 90 min; 0.58% of 410,000 active; max activation, %; AID 652048, 2013; in the data active means max activation above about 30%; further: 0% is about no effect
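Agonist mode: compounds and dopamine controls were applied to plated cells for 90 min at 37 degrees C after an overnight attachment at 1500 cells/well. Luminescent read-out followed 30 - 60 minutes at room temperature with DiscoveRx detection reagent.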
* hit, by the source's call; ? = inconclusive; . = not tested or not shown. A selection: hits, their analogues and other compounds. The true share with any hit is near 21%. Unless noted, the call rests on the fitted dose curve; in most records, active means well fitted inhibition curve with a large enough effect; inconclusive means small, poorly fitted or top-dose-only effect; inactive means flat fitted curve, though single readings scatter.

SMILES	ClpP mod	DT40 TDP1 CPT	IL1B secr inh	DRD3 antagonist	DT40 TDP1 no CPT	D3 ag
CCN1CCN(C(=O)CN(CC)S(=O)(=O)c2ccc3ccccc3c2)CC1	3%	-3%	19	-13	-3%	-15
CCN(Cc1nc2cc(Cl)ccc2c(=O)[nH]1)C(=O)c1ccc(C)c(NC(=O)c2ccco2)c1	0%	-1%	-1	10	2%	1
Cc1ccc(CS(=O)Cc2ccc(C(=O)NC3CCCCC3)o2)cc1 (configuration not stated)	-4%	-16%	-8	17	-1%	-1
Cc1cccc(C)c1OCCSc1nc2ccccc2n1CC(=O)O	-2%	-21%	21	8	-15%	-2
O=C(NC(=S)Nc1cccc(NC(=S)NC(=O)c2ccccc2)c1)c1ccccc1	.	9.2µM*	32	-21	10µM*	-10
O=C(Cn1c(=O)n(CCC(=O)N2CCc3ccccc3C2)c(=O)c2ccccc21)NCC1CCCO1 (configuration not stated)	-18%	-5%	-7	18	-17%	-14
CCOC(=O)c1ccc(NC(=O)CN2C(=O)c3cccnc3Sc3ccccc32)cc1	-24%	?	.	.	?	1
COc1cccc(CC(=O)Nc2ccc(-c3nc4ccccc4s3)cc2)c1	4%	-21%	.	.	-5%	-15
Cc1noc(C)c1NC(=O)Nc1cccc2c1O[C@H](CN(C)S(=O)(=O)c1cccs1)[C@@H](C)CN([C@H](C)CO)C2=O	0%	-17%	-8	15	-2%	5
Cc1[nH]n(-c2ncc(-c3ccccc3)s2)c(=O)c1C(c1ccc(Br)cc1)C(C#N)C#N (configuration not stated)	22%	?	-64*	?	?	-18
CCOc1ccc(NC(=O)c2oc3ccccc3c2NC(=O)c2c(F)cccc2F)cc1	-6%	?	.	.	?	5
COc1cccc(C(O)c2ncc(-c3ccc(Cl)cc3)[nH]2)c1 (configuration not stated)	-3%	?	-18	-24	?	-2
Cc1ccc(-n2c(SCC(=O)N3CCCCC3)nc(O)c(Cc3ccccc3)c2=O)cc1	-3%	?	12	-18	12µM*	2
Cc1ccc(C(=O)Nc2ccc(Br)cc2)cc1S(=O)(=O)Nc1ccccn1	28µM*	-25%	13	-21	-20%	-13
CC(=O)/C(=N/Nc1ccccc1C)N1CCOCC1	-5%	8.2µM*	14	-11	21µM*	-2
Cc1ccc(NC(=O)C2=C(O)c3sccc3N(C)S2(=O)=O)cc1	1%	?	-17	?	21µM*	0
CCn1c(=O)sc2cc(NS(=O)(=O)c3ccc(F)c(C)c3)ccc21	0%	10µM*	.	.	10µM*	1
CCOc1ccc(NC(=O)c2oc3ccccc3c2NC(=O)C(C)(C)C)cc1	-13%	?	.	.	18µM*	8
Cc1ccc(COCC(CC(C)C)N2CCN(C(=O)c3cccc(C(F)(F)F)c3)CCC2=O)cc1 (configuration not stated)	0%	?	-27	-11	?	1
CSC1=NC2(CC(c3ccccc3)Oc3cc(O)ccc32)CC(C)(C)N1 (configuration not stated)	-2%	23µM*	1	19	21µM*	-2
COc1ccc(-c2c(C)c3ccc(O)c(CN4CCOCC4)c3oc2=O)cc1	5%	16µM*	.	.	23µM*	-8
COc1ccc(CNC(=O)c2cc3c(=O)n(Cc4cccnc4)ccc3nc2C)cc1	25µM*	10%	.	.	0%	12
CS(=O)(=O)N1CCC(C(=O)N2CCN(c3ccccc3F)CC2)CC1	.	-15%	14	7	-7%	19
CCC1CCCCN1c1nc2c(C=O)c(C)nn2c2ccccc12 (configuration not stated)	0%	21µM*	-30	-10	16µM*	-3
COc1cc2oc(=O)cc(CN3CCN(c4ccccc4F)CC3)c2cc1Cl	-15%	?	14	-19	?	-7
SMILES	ClpP mod	DT40 TDP1 CPT	IL1B secr inh	DRD3 antagonist	DT40 TDP1 no CPT	D3 ag
CCC/C=C/c1ccc(CN2C(C(C)C)C(=O)N(Cc3cn(CCC4OCCCO4)nn3)CCS2(=O)=O)cc1 (configuration not stated)	-2%	?	?	-4	?	3
CC1Cc2ccccc2N1C(=O)CSc1nnnn1C (configuration not stated)	-2%	-23%	11	5	-9%	0
CC1(C(=O)OCC(=O)Nc2cccc(S(=O)(=O)NC3=NCCCCC3)c2)CC1(Cl)Cl (configuration not stated)	0%	?	-4	1	-15%	45*
O=C1[C@@H]2C(c3cccnc3)=NO[C@@H]2C(=O)N1c1ccc2ccccc2c1	.	6.5µM*	.	-3	18µM*	0
O=S(=O)(NCC(c1ccco1)S(=O)(=O)c1ccccc1)c1cc(F)ccc1F (configuration not stated)	1%	?	.	.	?	1
Cc1c(C(=O)O)sc(S(=O)(=O)N2CCN(C(=O)Cc3ccc(F)cc3)CC2)c1C(=O)O	3%	-12%	0	0	-22%	-5
COc1ccc(-c2nc3ccccc3n3c(-c4ccccc4)c4c(=O)n(C)c(=O)n(C)c4c23)cc1	1%	1%	.	.	-19%	2
Cc1cccc(OCc2nc(CC(=O)Nc3ccc(C)c(C)c3)cs2)c1	6%	?	.	.	18µM*	-17
CCOc1ccc2nc(N3CCCC(C(=O)Nc4ccc(CC)cc4)C3)sc2c1 (configuration not stated)	2%	16µM*	.	.	10µM*	6
Cc1cccc(NC(=O)[C@@H](CC(C)C)NC(=O)[C@@H]2Cc3ccccc3CN2)c1	-4%	1%	0	-23	16%	-16
CCN(CC)S(=O)(=O)c1ccc2oc(SCc3ccc(F)cc3)nc2c1	1%	?	-6	19	21µM*	-7
COc1ccc(CC(=O)Nc2c(C(=O)N3CCN(c4ccccc4OC)CC3)oc3ccccc23)cc1OC	0%	?	22	15	23µM*	-11
